Drawing on PubChem BioAssay (NCI), this text covers growth inhibition for ten molecules.

This is part of a sample that, as a whole, favours compounds with a hit. Of some 79,000 tested, about 15% had one in any assay. Unmarked numbers belong to inactive results. The source made the active and inactive calls. Cut-off read from the data, not from the text of the source: active = growth inhibition above about 70%; inactive = the rest.

The nature of test [1]: NCI Yeast Anticancer Drug Screen. Data for the rad50 strain (AID 155).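 Note: 0% = growth of vehicle-only cultures of the same strain.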 Conditions: S. cerevisiae rad50 strain growth inhibition, hits give high values. In short, it runs like this: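 Readout: growth inhibition relative to vehicle-treated cultures. Compound exposure was carried out in a genetically defined yeast strain deficient in DNA damage repair.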
Test [2] in a line: NCI Yeast Anticancer Drug Screen. Data for the mec2-1 strain (AID 157). To be noted: S. cerevisiae mec2-1 strain, hits give high values. In outline: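 Mutant yeast (mec2-1) grown with compound; growth inhibition relative to vehicle control reported.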
Test [3] in a line: NCI Yeast Anticancer Drug Screen. Data for the sgs1 mgt1 strain (AID 161).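 Note: 0% = growth of cultures given vehicle only.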 To be noted: S. cerevisiae sgs1 mgt1 strain, hits give high values. In short, it runs like this:
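Percent growth inhibition was derived by comparing compound-exposed mutant yeast with vehicle-exposed cultures. The strain carries alterations in DNA damage repair.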

Test [4] is described as follows: NCI Yeast Anticancer Drug Screen. Data for the cln2 rad14 strain (AID 165).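 Note: 0% = growth equal to vehicle treated cultures.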 Conditions: S. cerevisiae cln2 rad14 strain, hits give high values. In short, it runs like this: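 Readout is yeast growth inhibition versus vehicle-treated controls, using a strain with cln2 and rad14 alterations exposed to compound.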
Test [5] in a line: NCI Yeast Anticancer Drug Screen. Data for the mlh1 rad18 strain (AID 175). Conditions: S. cerevisiae mlh1 rad18 strain growth inhibition, hits give high values. In outline: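 Genetically defined yeast (DNA repair-deficient) exposed to compounds; growth inhibition determined relative to vehicle.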
Test [6] in a line: NCI Yeast Anticancer Drug Screen. Data for the bub3 strain (AID 167). Conditions: S. cerevisiae bub3 mutant strain, hits give high values. In short, it runs like this:
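Readout: yeast growth inhibition, expressed relative to vehicle-only wells. The test organism is a mutant strain from a panel with lesions in DNA repair or checkpoint genes.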

The mark [7] stands for this setting: at 5.0 µM (retest, dose inferred, filed as 0.5).
[8] abbreviates: at 50.0 µM (retest, dose inferred, filed as 5.0).

Turning to `O=C(N/N=C/c1cc(Br)ccc1O)c1ccccc1`, the growth inhibition in test [1] (setting [7]) is 59%; in test [1] (setting [8]), 61%; in test [1] (at 50.0 µM) it was -23.9%; in test [2] (setting [7]), 32%; in test [2] (setting [8]), 53%; in test [2] (at 50.0 µM), -18.9%. Besides, the growth inhibition in test [3] (setting [7]) is 64%; in test [3] (setting [8]), 82% (active); in test [3] (at 50.0 µM), 5.65%; in test [4] (setting [7]) it was 21%; in test [4] (setting [8]), 25%; in test [4] (at 50.0 µM), -33.9%. Besides, the growth inhibition is 92% (active) in test [5] (setting [7]), 90% (active) in test [5] (setting [8]) and -6.75% in test [5] (at 50.0 µM).

On to `CCOC(=O)C(=O)C1CCCCC1=O` (configuration not stated), for which the growth inhibition in test [1] (setting [7]) is 9%; in test [1] (setting [8]), 95% (active); in test [1] (at 50.0 µM), 98.5% (active); in test [2] (setting [7]), 6%; in test [2] (setting [8]), 98% (active); in test [2] (at 50.0 µM), 98.8% (active). In addition, the growth inhibition in test [3] (setting [7]) is 5%; in test [3] (setting [8]), 92% (active); in test [3] (at 50.0 µM), 98.8% (active); in test [4] (setting [7]), 21%; in test [4] (setting [8]), 98% (active); in test [4] (at 50.0 µM) it was 98.8% (active). Further, the growth inhibition in test [6] (setting [7]) was 6%; in test [6] (setting [8]), 98% (active); in test [6] (at 50.0 µM), 97% (active); in test [5] (setting [7]) it was 11%; in test [5] (setting [8]), 98% (active); in test [5] (at 50.0 µM), 98.8% (active).

Take `CC[n+]1cnc(N)c2c(-c3ccc(Cl)cc3)cn(-c3ccc(C)cc3)c21`: the growth inhibition in test [1] (setting [7]) is -2%; in test [1] (setting [8]), 98% (active); in test [1] (at 50.0 µM), 93.1% (active); in test [2] (setting [7]), -4%; in test [2] (setting [8]), 99% (active); in test [2] (at 50.0 µM), 95.5% (active). Besides, the growth inhibition in test [4] (setting [7]) is -6%; in test [4] (setting [8]), 98% (active); in test [4] (at 50.0 µM), 46.9%; in test [6] (setting [7]), -1%; in test [6] (setting [8]), 98% (active); in test [6] (at 50.0 µM), 80.3% (active). Besides, the growth inhibition in test [5] (setting [7]) was -3%; in test [5] (setting [8]), 98% (active); in test [5] (at 50.0 µM) it was 97.8% (active).

As for `COCc1ccc([N+](=O)[O-])o1`, the growth inhibition in test [1] (setting [7]) was 17%; in test [1] (setting [8]) it was 89% (active); in test [1] (at 50.0 µM) it was 71.5% (active); in test [2] (setting [7]) it was 1%; in test [2] (setting [8]), 35%; in test [2] (at 50.0 µM) it was 21.6%. Further, the growth inhibition was 11% in test [3] (setting [7]); 76% (active) in test [3] (setting [8]); 78.7% (active) in test [3] (at 50.0 µM); 6% in test [4] (setting [7]); 24% in test [4] (setting [8]); 7.65% in test [4] (at 50.0 µM). The growth inhibition in test [5] (setting [7]) is 17%; in test [5] (setting [8]) it was 84% (active); in test [5] (at 50.0 µM) it was 66.2%.

`CCOC(=O)C1=C(Nc2ccc(Br)cc2)OC/C1=N\NC(=O)c1ccccc1O`: the growth inhibition in test [1] (setting [7]) is 11%; in test [1] (setting [8]), 11%; in test [1] (at 50.0 µM), 50.6%; in test [2] (setting [7]), -16%; in test [2] (setting [8]), -16%; in test [2] (at 50.0 µM), 53.5%. Further, the growth inhibition is 7% in test [3] (setting [7]); 7% in test [3] (setting [8]); 71.6% (active) in test [3] (at 50.0 µM); 4% in test [4] (setting [7]); 4% in test [4] (setting [8]); 25.7% in test [4] (at 50.0 µM). In addition, the growth inhibition in test [5] (setting [7]) was 5%; in test [5] (setting [8]) it was 5%; in test [5] (at 50.0 µM), 67%.

Take `CS(=O)(=O)c1cc(=O)c2ccccc2s1`: the growth inhibition in test [1] (setting [7]) is 6%; in test [1] (setting [8]), 99% (active); in test [1] (at 50.0 µM), 97.2% (active); in test [2] (setting [7]), 23%; in test [2] (setting [8]), 99% (active); in test [2] (at 50.0 µM) it was 96.6% (active). Besides, the growth inhibition was 21% in test [3] (setting [7]); 99% (active) in test [3] (setting [8]); 97.5% (active) in test [3] (at 50.0 µM); 10% in test [4] (setting [7]); 99% (active) in test [4] (setting [8]); 84.7% (active) in test [4] (at 50.0 µM). The figures for the growth inhibition in test [5] (setting [7]), in test [5] (setting [8]) and in test [5] (at 50.0 µM) were 17%, 99% (active) and 97.8% (active), respectively.

Regarding `COc1ccc2c(c1)c(=O)c1c(NCCN(C)C)ccc3nnn2c31`, the growth inhibition in test [1] (setting [7]) was 13%; in test [1] (setting [8]) it was 51%; in test [1] (at 50.0 µM) it was 28.2%; in test [2] (setting [7]) it was -18%; in test [2] (setting [8]) it was 14%; in test [2] (at 50.0 µM) it was 14.4%. Further, the growth inhibition in test [3] (setting [7]) is 6%; in test [3] (setting [8]), 4%; in test [3] (at 50.0 µM), 10.2%; in test [4] (setting [7]), -13%; in test [4] (setting [8]) it was 37%; in test [4] (at 50.0 µM) it was 18.9%. In addition, the growth inhibition in test [6] (setting [7]) was -4%; in test [6] (setting [8]), 43%; in test [6] (at 50.0 µM) it was 11.6%; in test [5] (setting [7]), -10%; in test [5] (setting [8]), -12%; in test [5] (at 50.0 µM) it was 79.7% (active).

With `CC(C)[C@@H]1CC[C@@H](C)C[C@H]1OC(=O)NN`, the growth inhibition is -8% in test [1] (setting [7]); 72% (active) in test [1] (setting [8]); 89.5% (active) in test [1] (at 50.0 µM); -30% in test [2] (setting [7]); 53% in test [2] (setting [8]); 90.3% (active) in test [2] (at 50.0 µM). For the same molecule, the growth inhibition in test [3] (setting [7]) is -8%; in test [3] (setting [8]), 70% (active); in test [3] (at 50.0 µM), 91.2% (active); in test [4] (setting [7]) it was 1%; in test [4] (setting [8]) it was -2%; in test [4] (at 50.0 µM) it was 59.6%. Moreover, the growth inhibition in test [5] (setting [7]) was -6%; in test [5] (setting [8]), 68%; in test [5] (at 50.0 µM), 95.3% (active).

Consider `CN(C)c1ccc(N=Nc2ccc3c4c(cccc24)-c2ccccc2-3)cc1`, for which the growth inhibition is 26% in test [1] (setting [7]); 94% (active) in test [1] (setting [8]); 96.5% (active) in test [1] (at 50.0 µM); -4% in test [2] (setting [7]); 96% (active) in test [2] (setting [8]); 97.5% (active) in test [2] (at 50.0 µM). Also, the growth inhibition is 3% in test [3] (setting [7]); 96% (active) in test [3] (setting [8]); 97.4% (active) in test [3] (at 50.0 µM); -1% in test [4] (setting [7]); 97% (active) in test [4] (setting [8]); 95.8% (active) in test [4] (at 50.0 µM). In addition, the growth inhibition in test [6] (setting [7]) is 0%; in test [6] (setting [8]), 95% (active); in test [6] (at 50.0 µM), 97% (active); in test [5] (setting [7]), -1%; in test [5] (setting [8]), 95% (active); in test [5] (at 50.0 µM) it was 97% (active).

For the molecule `CCCCc1[nH]ccc2c(C)c3nc4ccccc4c3cc12`, the growth inhibition in test [1] (setting [7]) is 6%; in test [1] (setting [8]), 93% (active); in test [1] (at 50.0 µM), 96.8% (active); in test [2] (setting [7]) it was -8%; in test [2] (setting [8]) it was 96% (active); in test [2] (at 50.0 µM), 91.2% (active). For the same molecule, the growth inhibition in test [3] (setting [7]) was -14%; in test [3] (setting [8]) it was 96% (active); in test [3] (at 50.0 µM), 97.5% (active); in test [4] (setting [7]), 2%; in test [4] (setting [8]), 95% (active); in test [4] (at 50.0 µM), 92.1% (active). In addition, the growth inhibition was 0% in test [6] (setting [7]); 94% (active) in test [6] (setting [8]); 88.7% (active) in test [6] (at 50.0 µM); 21% in test [5] (setting [7]); 95% (active) in test [5] (setting [8]); 98.4% (active) in test [5] (at 50.0 µM).
